The panel holds about 83,000 compounds, 20% with a hit somewhere; the sample as a whole holds those more often.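 Cell lines were cultured in 96-well plates, exposed to a single compound concentration, and assessed for percent growth 48 hours later.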 Values without a mark were called inactive. Calls of active or inactive are those of the source. How the source made its calls: active means growth percent below 10; inactive means the rest.

This assay concerns OVCAR-8 ovarian. Nature of the assay: NCI-60 one-dose screen, 48 h (100 = growth as untreated, 0 = no growth, -100 = all killed). Conditions: 10 µM unless noted.
As for `COc1cc(Cn2c(SCCC(=O)Nc3ccc(F)cc3)nc3ccccc3c2=O)cc(OC)c1OC`, the growth is 84.1%.
With `O=C(O)c1cn(C2CC2)c2cc(N3CCN(S(=O)(=O)c4ccc(Cl)c(Cl)c4)CC3)c(F)cc2c1=O`, the growth was 5.48% (active).
`COc1cc(NCCCN=C(N)NC(N)=NC(C)C)c2ncccc2c1`: the growth is 88.5%.
For the compound `O=C(O)c1cccc([N+](=O)[O-])c1/C=C/c1ccccc1`, the growth was 115%.
For `NC(CC(N)C(=O)O)C(=O)O` (stereo not drawn), the growth is 100%.
To `O=C(O)c1ccc(-n2c(=O)c3ccccc3c3ccccc3c2=O)cc1` belongs 111%; to `COc1cc(Cn2c(SCC(=O)Nc3ccc(Cl)cc3)nc3ccccc3c2=O)cc(OC)c1OC`, 62.9%; to `CN(C)c1ncc(-c2ccc(C(F)(F)F)cc2)c(NC2CCCCCC2)n1`, 49.8%.
Take `Nc1c(C(=O)Nc2ccccc2)sc2nc3c(cc12)CCCCC3`: the growth was 17.9%.
In the case of `CCn1cc(C(=O)O)c(=O)c2cc(F)c(N3CCN(S(=O)(=O)c4c(C)cc(C)cc4C)CC3)cc21`, the growth was 81.5%.
For `CCn1cc(C(=O)O)c(=O)c2cc(F)c(N3CCN(S(=O)(=O)c4ccc(Cl)cc4Cl)CC3)cc21`, the growth was 5.84% (active).
Consider `COC12CC(=O)C(C(C)=O)=C(O)C1(C)c1c(O)c(C)c(O)c(C(C)=O)c1O2` (stereo not drawn), for which the growth was 58.7%.
To `CCCC(C(=O)OCC)C(C)OC(=O)OCC` (stereo not drawn) belongs 96.4%; to `NC(=O)NC(=O)/C=C/C(=O)OCCCl`, 90.7%.
Under `Cc1ccc(C2=NN(c3ccc(S(=O)(=O)NC(=O)NCc4ccccc4)cc3)C(c3ccc(N(C)C)cc3)C2)c(C)c1` (stereo not drawn) stands 30.6%; under `COc1ccc(-c2cn[nH]c2-c2cc(OC)c3c(c2)OCO3)cc1`, 11.7%; under `CCCCCCCCCCCCNC(=S)N/N=C/c1ccc(Cl)c(Cl)c1`, 100%.
As to `Oc1ccc(Cl)cc1-c1cc(-c2ccc(Cl)cc2)n[nH]1`, the growth is 72.5%.
Turning to `COc1cc(NC(=O)CSc2nc3ccc(C)cc3c(=O)n2-c2ccccc2)cc(OC)c1OC`, the growth is 87.4%.
On to `Clc1nc(-c2cccnc2)nc2sc3c(c12)CCCCCC3`, for which the growth was 103%.
Under `CCCCCCCCCCCCCCCCC(Br)C(=O)O` (stereo not drawn) stands 103%.
As to `CCN(Cc1ccccc1)c1ccc(SC#N)cc1`, the growth was 85.9%.
As to `CCCCCC(=O)OCc1ccccc1`, the growth was 102%.
In the case of `COc1ccc(S(=O)(=O)N2CCN(c3cc4c(cc3F)c(=O)c(C(=O)O)cn4C3CC3)CC2)c(OC)c1`, the growth is 92.4%.
Consider `COc1cc2nc(N3CCC[C@@H](NC4=CC(=O)c5ccccc5C4=O)C3)nc(N)c2cc1OC`, for which the growth is -41.2% (active).
As to `COc1ccccc1CNCCCN1C(=O)c2ccc3c4c(ccc(c24)C1=O)C(=O)N(CCCNCCCCNCCCCN)C3=O`, the growth is -18.2% (active).
Consider `Cc1cc(C)c(S(=O)(=O)N2CCN(c3cc4c(cc3F)c(=O)c(C(=O)O)cn4C3CC3)CC2)c(C)c1`, for which the growth is 59.5%.
For `COc1ccc(NC(=O)CSc2nc3ccccc3c(=O)n2-c2ccccc2C(F)(F)F)c(OC)c1OC`, the growth was 98%.
On to `CNC(C)=O`, for which the growth is 102%.
Under `CCN(CC)P(=O)(N(CC)CC)N(CCCSC/C=C(\C)CC/C=C(\C)CCC=C(C)C)CCCN1CCN(C)CC1` stands 97.1%; under `COc1ccc(NC(=O)CSc2nc3ccc(Cl)cc3c(=O)n2-c2ccccc2C(F)(F)F)c(OC)c1OC`, 39.3%; under `O=S(=O)(O)CCl`, 100%.
For the compound `COc1ccc(OC)c(C(=O)c2oc3ccc(Br)cc3c2N)c1`, the growth was 16.6%.
`COc1cc(NCCN=C(N)NC(N)=NC(C)C)c2ncccc2c1`: the growth was 87%.
Under `CC(=O)Nc1nc(C(=O)N2N=C(C)/C(=C/c3cccs3)C2=O)cs1` stands 103%.
As for `CC(C)[C@H](CO)Nc1nc(Nc2ccc(C(=O)NCCNS(=O)(=O)c3cccc4c(N(C)C)cccc34)c(Cl)c2)c2ncn(C(C)C)c2n1`, the growth is 9.87% (active).
As to `CCn1cc(C(=O)O)c(=O)c2cc(F)c(N3CCN(S(=O)(=O)c4cccc5ccccc45)CC3)cc21`, the growth is 8.43% (active).
Regarding `O=C1Nc2ccc(Br)cc2C1=N/C=c1\[nH]c(=O)/c(=C/c2ccc(Cl)cc2)s1`, the growth was 93.6%.
